Experimental data published in PubChem BioAssay (NCI).
The panel holds about 79,000 compounds, 15% with a hit somewhere; the sample as a whole holds those more often. Values without a mark were called inactive. Cut-off read from the data, not from the text of the source: active = growth inhibition above about 70%; inactive = the rest.

Experiment: NCI Yeast Anticancer Drug Screen. Data for the mlh1 strain (AID 171);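 note: 0% = growth of vehicle-treated control cultures of the same strain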
Conditions: S. cerevisiae mlh1 strain growth inhibition; at 1.2 µM; stronger effect = higher value
In short: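 Compounds are applied to a genetically altered yeast strain, and its growth is compared with that of vehicle-treated cultures to give percent inhibition.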

Row | Compound | growth inhibition
1 | COc1ccc(/C=C2\CCc3ccccc3C2=O)cc1OC | 20%
2 | O=Cc1ccccc1B(O)O | 8%
3 | O=C(O)[C@H]1[C@@H](C2CCCCC2)O[C@@H](C2CCCCC2)O[C@H]1C(F)(F)F | -3%
4 | CN(NC(=O)/C(=C/C=C/c1ccccc1)NC(=O)c1ccccc1)C1=C(Cl)C(=O)[N+](c2ccccc2)=CC1 | 2%
5 | CCCCOc1ccc(Nc2c3ccccc3nc3ccccc23)cc1 | -39%
6 | N#C/C(=C1C=C/C(=N\O)C(Cl)=C\1)c1ccccc1 | -4%
7 | COc1ccc(C(=O)OCCc2ccccc2)cc1 | 0%
8 | Cc1c2ccncc2c(C)c2c1oc1ccccc12 | 1%
9 | CCCC#CCOC(=O)c1cc([N+](=O)[O-])cc([N+](=O)[O-])c1 | 1%
10 | Nc1nc(Nc2ccccc2)nc(Nc2ccccc2)n1 | -6%
11 | COc1ccc(/C=C2\S/C(=N/Nc3nc(-c4ccccc4)cs3)NC2=O)cc1OC | 13%
12 | CC(O)CN1C(=O)c2cccc3cc([N+](=O)[O-])cc(c23)C1=O (stereo unspecified) | 5%
13 | Cn1c(COc2ccc(/C=N/NC(=O)CCC(=O)N/N=C/c3ccc(OCc4c[n+]5ccccc5n4C)cc3)cc2)c[n+]2ccccc12 | 1%
14 | COC1=C(N=[N+]=[N-])C(=O)c2ncccc2C1=O | 10%
15 | CCN(CC)c1ccc(N=Nc2cc(S(=O)(=O)O)ccc2O)c(O)c1 | -12%
16 | O=C1C(C(O)(C(F)(F)F)C(F)(F)F)CCC1C(O)(C(F)(F)F)C(F)(F)F (stereo unspecified) | 5%
